Experimental findings from PubChem BioAssay AID837 (The Scripps Research Institute Molecular Screening Center, 2007) are described below.

Active and inactive are the calls of the source.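 The calls were made as follows: active = relative FRET score above 0.01, or acceptor fluorescence over 30% below the sample-well median; inactive = the rest.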

The target in the experiment is Protein Rev (Human immunodeficiency virus type 1 group M subtype B (isolate WMJ22)) (UniProt P05866). Description: disruptors of Rev peptide-RRE RNA complex – biochemical, FRET, acceptor and relative FRET calls, confirmation (AID 837).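 Also: relative FRET combines rise in Cy5 acceptor with fall in fluorescein donor.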 The note with it: Fl-Rev peptide / Cy5-RRE RNA FRET, 1536-well; at 8 µM.
Chain of Protein Rev (Human immunodeficiency virus type 1 group M subtype B (isolate WMJ22)) (P05866 whole entry, looked up): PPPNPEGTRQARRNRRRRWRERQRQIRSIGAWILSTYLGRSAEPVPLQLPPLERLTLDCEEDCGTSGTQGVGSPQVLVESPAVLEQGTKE
Consider `CCOc1cc(CNCCCN2CCOCC2)ccc1OCC(=O)Nc1cccc2ccccc12`, for which the compound was classed as inactive.

Take `CC1=NOC(=O)/C1=C/c1ccc(N(C)C)cc1`: the outcome is “active; fluoresces like the donor”.

For `O=c1[nH]c2cc(Br)cnc2nc1/C=C(\O)c1ccc(F)cc1`, the outcome was inactive.

As for `FC(F)(F)c1cc(-c2ccco2)nc(NCc2ccc(Cl)cc2)n1`, the call was inactive.

Consider `CN1CCc2c(sc3c2C(=O)NC(c2cn(Cc4ccccc4)c4ccccc24)N3)C1` (stereo not given), for which the compound was called inactive.

For `CCCCOc1ccc(CSC(=N)N)cc1[N+](=O)[O-]`, the result was inactive.

With `NCCCCCc1nnc(SCc2ccccc2Cl)o1`, the compound was called inactive.

Take `CC(C)COc1ccc(Cc2cnc(N)nc2N)cc1`: the outcome was active.

As to `O=C(NCc1cccs1)c1cc2c(s1)CCCC2`, the result was inactive.

`Nc1nc(Nc2ccc(Cl)cc2)nc2ccccc12`: the compound was called active.

As for `CCCN(N=Nc1cccc([N+](=O)[O-])c1)c1cccc([N+](=O)[O-])c1`, the result was inactive.

Regarding `N=c1n(Cc2ccccc2)c2ccccc2n1CC(O)c1ccco1` (stereo not given), the call was inactive.

As for `CC(C(=O)O)N1C(=O)/C(=C/C=C/c2ccco2)SC1=S` (stereo not given), the outcome was “inactive; quenches the donor”.

Consider `OC(COc1ccc2cc(Br)ccc2c1)CN1CCCC1` (stereo not given), for which the compound was classed as inactive.

Regarding `CCC(C)(C)c1ccc(OCCN2C(=O)NC(C)(C)C2=O)cc1`, the call was inactive.

As to `CC(C)(c1ccccc1)c1ccc(OCCCNCCO)cc1`, the outcome was inactive.

For `CCCCOC(=O)Cn1c(=N)n(CCC)c2ccccc21`, the result was inactive.

Regarding `CCOC(=O)c1cn2nc(-c3ccc(OCC)cc3)cc2nc1C1CCN(C(=O)OC(C)(C)C)CC1`, the call was inactive.

Take `OC(CN1C2=NCCCN2c2ccccc21)c1ccc(Br)cc1` (stereo not given): the compound was called inactive.

As to `CCc1ccc2nc3nc(C)cc(C)c3c(N)c2c1`, the compound was called active.

With `C=CCNCCCCOc1c(Cl)cc(C)cc1Br`, the compound was classed as inactive.

On to `COc1cccc(Nc2nc(N)nc(-c3oc4ccccc4c3C)n2)c1`, for which the call was active.

In the case of `O=C(c1cccc(F)c1)N1CCN(c2cccc(Cl)c2)CC1`, the compound was classed as inactive.

Consider `CCOC(=O)c1cnc(SC)nc1Sc1ccccc1Cl`, for which the compound was called inactive.

Take `O=C(Cn1cnc2ccccc2c1=O)N1CCOCC1`: the compound was called inactive.

With `CCn1c(=N)n(CCOc2ccc(OC)cc2)c2ccccc21`, the result was inactive.

With `CN=C1c2cc3cc(OC)ccc3n2CCN1Cc1ccccc1`, the compound was classed as inactive.

As for `OC(COCCC12CC3CC(CC(C3)C1)C2)CN1CCCCC1` (stereo not given), the call was inactive.

Consider `Cc1ccsc1C1NC(=O)c2c(sc3c2CCN(C)C3)N1` (stereo not given), for which the outcome was inactive.

As to `COc1ccc(CCn2c(=N)c(C(=O)NCc3ccco3)cc3c(=O)n4cccc(C)c4nc32)cc1`, the call was inactive.

For `CCCn1c(=N)c(C(=O)NCc2ccc3c(c2)OCO3)cc2c(=O)n3cccc(C)c3nc21`, the compound was classed as inactive.

Take `COc1ccc(/C=C/c2cc(-c3ccc(C)cc3)o[n+]2C)cc1`: the compound was called active.

With `Cc1cc(Cl)c(OCCCNCc2ccccc2)c(Br)c1`, the outcome was inactive.

Consider `CCc1nnc(NC(=O)c2ccc3c(c2)C(=O)N(C(C)(C)C)C3=O)s1`, for which the outcome was inactive.

In the case of `c1coc(CNc2c3c(nc4ccccc24)CCC3)c1`, the result was inactive.

With `COc1ccc(CSc2nnc(C)n2N)cc1`, the result was inactive.

Consider `CC(=O)c1ccc2c(c1)c1ccccc1n2CC(C)C`, for which the outcome was inactive.

For the compound `CN1CCN(Cc2cccc(Oc3ccc(Cl)cc3)c2)CC1`, the call was inactive.

For the compound `CCN(CC)CCNC1=NCCn2c1cc1cc(OC)ccc12`, the compound was called active.

For `O=C(CN1C2=NCCN2c2ccccc21)c1ccc(Br)cc1`, the outcome was active.
